Laboratory results published in the supplement of paper PMC10849652.
The full data set covers some 7,900 targets. This sample favours those with a hit. About 0.6% of all pairs of compound and target were hits. Unmarked numbers belong to inactive results.

Tests used:
Experiment in all cases: log2 fold change, soluble protein after heating vs DMSO (PISA); higher = thermal stabilisation; K562 cells, 10 uM, 30 min; active = over 0.2 and 3.5 SD of the protein, either way, in both replicates (recomputed)
[1] = compound: CS(=O)(=O)c1ccc(-c2cnc(N)c(C(=O)Nc3ccccc3)n2)cc1
Summary of the method: (§1)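 K562 cells at 2×10^6 cells/mL were given 10 μM compound for 30 min. Aliquots then went through 3 min of heating across 48°C-58°C, were pooled, and were extracted in PBS with 0.5% NP-40 at 4°C, and the supernatant after 21,000xg for 90 min was quantified by TMTpro 16plex LC-MS/MS with channel sums equalised. Thermal stability relative to control samples, from duplicates, is given as log2 fold change.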

crizotinib = compound: C[C@@H](Oc1cc(-c2cnn(C3CCNCC3)c2)cnc1N)c1c(Cl)ccc(F)c1Cl [crizotinib]
Summary of the method: as §1

[2] = compound: C[C@@H]1COCCN1C2=NC(=NC(=C2)C3(CC3)S(=O)(=O)C)C4=C5C=CNC5=CC=C4
Summary of the method: as §1

[3] = compound: C[C@H](C1=CC=C(C=C1)C(=O)NC2=C3C=CNC3=NC=C2)N
Summary of the method: as §1

duvelisib = compound: C[C@H](Nc1ncnc2nc[nH]c12)c1cc2cccc(Cl)c2c(=O)n1-c1ccccc1 [duvelisib]
Summary of the method: as §1

gandotinib = compound: Cc1cc(Nc2cc(CN3CCOCC3)c3nc(C)c(Cc4ccc(Cl)cc4F)n3n2)n[nH]1 [gandotinib]
Summary of the method: as §1

tozasertib = compound: Cc1cc(Nc2cc(N3CCN(C)CC3)nc(Sc3ccc(NC(=O)C4CC4)cc3)n2)n[nH]1 [tozasertib]
Summary of the method: as §1

[4] = compound: Cc1cc(SCc2sc(-c3ccc(C(F)(F)F)cc3)nc2C)ccc1OCC(=O)O
Summary of the method: as §1

doramapimod = compound: Cc1ccc(-n2nc(C(C)(C)C)cc2NC(=O)Nc2ccc(OCCN3CCOCC3)c3ccccc23)cc1 [doramapimod]
Summary of the method: as §1

ispinesib = compound: Cc1ccc(C(=O)N(CCCN)[C@@H](c2nc3cc(Cl)ccc3c(=O)n2Cc2ccccc2)C(C)C)cc1 [ispinesib]
Summary of the method: as §1

bafetinib = compound: Cc1ccc(NC(=O)c2ccc(CN3CC[C@H](N(C)C)C3)c(C(F)(F)F)c2)cc1Nc1nccc(-c2cncnc2)n1 [bafetinib]
Summary of the method: as §1

[5] = compound: Cc1cccc(CC(=O)N2CCc3c2ccc(-c2cn(C)c4ncnc(N)c24)c3F)n1
Summary of the method: as §1

nilotinib = compound: Cc1cn(-c2cc(NC(=O)c3ccc(C)c(Nc4nccc(-c5cccnc5)n4)c3)cc(C(F)(F)F)c2)cn1 [nilotinib]
Summary of the method: as §1

[6] = compound: Cc1nc(Nc2n[nH]c3c2CN(C(=O)N[C@H](CN(C)C)c2ccccc2)C3(C)C)c2sccc2n1
Summary of the method: as §1

dasatinib = compound: Cc1nc(Nc2ncc(C(=O)Nc3c(C)cccc3Cl)s2)cc(N2CCN(CCO)CC2)n1 [dasatinib]
Summary of the method: as §1

[7] = compound: Cc1ncc(-c2ccnc(Nc3ccc(S(C)(=O)=O)cc3)n2)n1C(C)C
Summary of the method: as §1

[8] = compound: Cn1cc(-c2ccc3c(c2)CCN3C(=O)Cc2cccc(C(F)(F)F)c2)c2c(N)ncnc21
Summary of the method: as §1

[9] = compound: Cn1cc(-c2ccc3nnc(C(F)(F)c4ccc5ncccc5c4)n3n2)cn1
Summary of the method: as §1

tipifarnib = compound: Cn1cncc1[C@@](N)(c1ccc(Cl)cc1)c1ccc2c(c1)c(-c1cccc(Cl)c1)cc(=O)n2C [tipifarnib]
Summary of the method: as §1

mubritinib = compound: FC(F)(F)c1ccc(/C=C/c2nc(COc3ccc(CCCCn4ccnn4)cc3)co2)cc1 [mubritinib]
Summary of the method: as §1

UniProt Q9HB90, sequence (Q9HB90 whole entry, looked up): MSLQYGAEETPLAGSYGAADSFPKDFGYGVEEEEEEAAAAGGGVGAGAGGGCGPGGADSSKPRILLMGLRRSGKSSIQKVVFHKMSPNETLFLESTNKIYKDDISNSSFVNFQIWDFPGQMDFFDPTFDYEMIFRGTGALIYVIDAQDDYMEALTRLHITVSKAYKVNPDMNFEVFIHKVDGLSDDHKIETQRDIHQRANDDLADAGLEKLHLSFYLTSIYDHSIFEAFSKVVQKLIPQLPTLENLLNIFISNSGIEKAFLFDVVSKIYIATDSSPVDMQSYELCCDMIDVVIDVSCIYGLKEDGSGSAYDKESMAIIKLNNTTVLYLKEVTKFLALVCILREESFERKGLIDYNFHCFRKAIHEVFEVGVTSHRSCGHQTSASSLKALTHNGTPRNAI
UniProt Q9H082, sequence (Q9H082 whole entry, looked up): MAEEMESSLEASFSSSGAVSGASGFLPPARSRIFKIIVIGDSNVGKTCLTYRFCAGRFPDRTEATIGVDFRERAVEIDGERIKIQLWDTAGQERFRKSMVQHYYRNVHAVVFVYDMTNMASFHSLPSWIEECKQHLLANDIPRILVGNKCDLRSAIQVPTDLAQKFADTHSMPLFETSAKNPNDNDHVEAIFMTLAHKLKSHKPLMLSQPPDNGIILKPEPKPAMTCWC
UniProt Q14498, sequence (Q14498 whole entry, looked up): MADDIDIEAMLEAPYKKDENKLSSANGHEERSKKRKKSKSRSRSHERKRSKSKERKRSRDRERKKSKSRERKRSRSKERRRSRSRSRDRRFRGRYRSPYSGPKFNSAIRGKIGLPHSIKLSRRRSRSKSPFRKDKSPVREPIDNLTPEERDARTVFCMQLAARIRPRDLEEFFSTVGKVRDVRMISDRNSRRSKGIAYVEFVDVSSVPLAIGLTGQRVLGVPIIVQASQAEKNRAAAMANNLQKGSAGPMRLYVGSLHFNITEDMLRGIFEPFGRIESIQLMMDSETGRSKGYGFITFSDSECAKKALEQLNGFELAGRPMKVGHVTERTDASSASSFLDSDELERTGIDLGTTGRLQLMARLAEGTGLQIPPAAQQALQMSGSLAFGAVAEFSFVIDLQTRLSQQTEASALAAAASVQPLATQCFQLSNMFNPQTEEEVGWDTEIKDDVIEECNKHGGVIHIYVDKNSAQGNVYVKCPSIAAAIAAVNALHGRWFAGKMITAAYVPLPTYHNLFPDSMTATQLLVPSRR
UniProt Q9NTZ6, sequence (Q9NTZ6 whole entry, looked up): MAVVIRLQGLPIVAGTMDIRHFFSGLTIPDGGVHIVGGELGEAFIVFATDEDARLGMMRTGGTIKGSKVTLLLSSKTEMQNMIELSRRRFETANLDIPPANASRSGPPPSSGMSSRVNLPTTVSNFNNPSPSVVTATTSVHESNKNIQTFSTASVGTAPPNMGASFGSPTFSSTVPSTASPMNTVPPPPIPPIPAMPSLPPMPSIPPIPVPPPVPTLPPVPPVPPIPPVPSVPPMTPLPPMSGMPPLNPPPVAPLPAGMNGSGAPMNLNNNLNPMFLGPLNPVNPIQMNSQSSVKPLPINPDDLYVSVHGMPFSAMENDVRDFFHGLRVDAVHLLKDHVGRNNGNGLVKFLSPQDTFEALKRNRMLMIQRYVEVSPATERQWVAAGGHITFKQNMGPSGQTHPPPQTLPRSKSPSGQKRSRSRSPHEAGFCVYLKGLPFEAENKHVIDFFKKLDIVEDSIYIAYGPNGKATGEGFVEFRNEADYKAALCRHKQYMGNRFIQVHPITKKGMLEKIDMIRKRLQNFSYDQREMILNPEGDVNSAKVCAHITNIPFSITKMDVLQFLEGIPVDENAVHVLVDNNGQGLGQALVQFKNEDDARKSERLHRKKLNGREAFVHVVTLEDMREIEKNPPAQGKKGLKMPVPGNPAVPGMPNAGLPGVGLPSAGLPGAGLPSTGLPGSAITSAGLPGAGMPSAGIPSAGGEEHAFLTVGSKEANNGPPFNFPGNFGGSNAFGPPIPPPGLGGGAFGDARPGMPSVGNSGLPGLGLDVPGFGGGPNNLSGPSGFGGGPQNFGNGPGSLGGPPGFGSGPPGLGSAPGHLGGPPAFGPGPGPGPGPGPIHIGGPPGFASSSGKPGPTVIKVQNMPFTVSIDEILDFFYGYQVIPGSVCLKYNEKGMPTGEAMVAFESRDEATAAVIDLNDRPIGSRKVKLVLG
UniProt Q8IZQ5, sequence (Q8IZQ5 whole entry, looked up): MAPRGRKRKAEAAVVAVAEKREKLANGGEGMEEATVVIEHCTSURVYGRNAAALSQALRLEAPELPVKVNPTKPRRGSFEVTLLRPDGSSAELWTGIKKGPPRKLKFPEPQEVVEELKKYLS
UniProt Q9HB40, sequence (Q9HB40 whole entry, looked up): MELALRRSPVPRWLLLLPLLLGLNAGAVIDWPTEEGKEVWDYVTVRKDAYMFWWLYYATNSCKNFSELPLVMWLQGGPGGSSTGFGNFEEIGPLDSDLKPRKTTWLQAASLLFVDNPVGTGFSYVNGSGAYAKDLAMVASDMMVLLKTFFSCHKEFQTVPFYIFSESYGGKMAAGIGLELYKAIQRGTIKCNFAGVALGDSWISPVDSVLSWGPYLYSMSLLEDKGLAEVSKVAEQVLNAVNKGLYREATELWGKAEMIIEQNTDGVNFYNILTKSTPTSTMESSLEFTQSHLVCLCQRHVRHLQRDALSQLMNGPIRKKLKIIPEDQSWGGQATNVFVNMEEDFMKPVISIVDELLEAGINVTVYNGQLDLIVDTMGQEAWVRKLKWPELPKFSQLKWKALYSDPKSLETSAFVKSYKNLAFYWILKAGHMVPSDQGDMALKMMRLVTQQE
UniProt Q86TU7, sequence (Q86TU7 whole entry, looked up): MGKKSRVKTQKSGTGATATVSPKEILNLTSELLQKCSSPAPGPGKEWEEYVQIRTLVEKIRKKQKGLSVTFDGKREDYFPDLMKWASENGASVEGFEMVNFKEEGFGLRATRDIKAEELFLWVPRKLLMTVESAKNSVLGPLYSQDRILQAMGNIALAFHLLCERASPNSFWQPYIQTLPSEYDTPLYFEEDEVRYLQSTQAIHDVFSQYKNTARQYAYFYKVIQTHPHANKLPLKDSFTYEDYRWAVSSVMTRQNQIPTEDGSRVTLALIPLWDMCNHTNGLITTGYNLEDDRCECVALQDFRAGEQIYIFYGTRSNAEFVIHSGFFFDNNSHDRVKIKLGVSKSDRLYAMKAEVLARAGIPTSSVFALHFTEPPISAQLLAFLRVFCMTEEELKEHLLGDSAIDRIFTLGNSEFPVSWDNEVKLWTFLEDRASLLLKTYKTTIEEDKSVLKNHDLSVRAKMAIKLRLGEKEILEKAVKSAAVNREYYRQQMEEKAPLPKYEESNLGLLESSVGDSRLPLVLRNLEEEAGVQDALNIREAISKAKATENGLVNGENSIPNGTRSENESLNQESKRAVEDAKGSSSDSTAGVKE
UniProt Q9BQY4, sequence (Q9BQY4 whole entry, looked up): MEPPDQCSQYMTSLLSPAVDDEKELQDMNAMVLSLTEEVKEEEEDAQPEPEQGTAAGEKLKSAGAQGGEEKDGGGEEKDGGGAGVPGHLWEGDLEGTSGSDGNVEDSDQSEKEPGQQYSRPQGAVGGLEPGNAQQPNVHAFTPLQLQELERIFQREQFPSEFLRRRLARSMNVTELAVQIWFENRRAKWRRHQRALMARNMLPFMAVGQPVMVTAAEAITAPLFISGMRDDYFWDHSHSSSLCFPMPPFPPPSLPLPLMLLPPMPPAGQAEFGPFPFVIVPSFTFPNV
UniProt Q6NT16, sequence (Q6NT16 whole entry, looked up): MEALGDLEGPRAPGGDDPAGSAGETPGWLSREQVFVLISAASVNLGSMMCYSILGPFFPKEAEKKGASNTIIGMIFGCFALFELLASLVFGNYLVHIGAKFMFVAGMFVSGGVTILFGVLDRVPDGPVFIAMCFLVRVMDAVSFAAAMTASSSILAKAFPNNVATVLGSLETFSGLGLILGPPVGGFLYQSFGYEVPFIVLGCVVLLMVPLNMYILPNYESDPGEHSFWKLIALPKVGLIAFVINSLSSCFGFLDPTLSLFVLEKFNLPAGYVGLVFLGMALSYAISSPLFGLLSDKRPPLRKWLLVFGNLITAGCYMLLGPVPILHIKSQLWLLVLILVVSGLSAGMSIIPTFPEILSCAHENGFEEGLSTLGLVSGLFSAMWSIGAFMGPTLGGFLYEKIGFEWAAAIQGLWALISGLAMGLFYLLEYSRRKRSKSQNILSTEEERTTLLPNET
UniProt Q15382, sequence (Q15382 whole entry, looked up): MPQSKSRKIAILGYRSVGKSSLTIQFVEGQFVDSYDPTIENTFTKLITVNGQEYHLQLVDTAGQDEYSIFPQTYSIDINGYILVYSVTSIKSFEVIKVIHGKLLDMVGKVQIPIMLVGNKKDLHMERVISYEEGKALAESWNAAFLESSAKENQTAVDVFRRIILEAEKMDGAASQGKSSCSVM

Row | Target | log2 fold change [1] | log2 fold change (crizotinib) | log2 fold change [2] | log2 fold change [3] | log2 fold change (duvelisib) | log2 fold change (gandotinib) | log2 fold change (tozasertib) | log2 fold change [4] | log2 fold change (doramapimod) | log2 fold change (ispinesib) | log2 fold change (bafetinib) | log2 fold change [5] | log2 fold change (nilotinib) | log2 fold change [6] | log2 fold change (dasatinib) | log2 fold change [7] | log2 fold change [8] | log2 fold change [9] | log2 fold change (tipifarnib) | log2 fold change (mubritinib)
1 | RAB33B (UniProt Q9H082) | 0.007 | 0.106 | 0.064 | -0.037 | 0.058 | -0.095 | -0.032 | -0.038 | -0.021 | -0.065 | -0.01 | 0.012 | 0.01 | 0.018 | -0.058 | 0.022 | 0 | 0.151 | 0.024 | -0.01
2 | RPS25 (UniProt P62851) | -0.101 | -0.041 | -0.286 | 0.239 | -0.083 | 0.239 | 0.028 | 0.032 | 0.178 | -0.148 | 0.259 | -0.007 | 0.015 | 0.174 | 0.07 | -0.032 | -0.177 | -0.077 | 0.062 | -0.068
3 | SETD3 (UniProt Q86TU7) | 0.007 | 0.051 | 0.076 | -0.012 | 0.005 | 0.021 | -0.037 | 0.012 | -0.026 | 0.059 | -0.015 | -0.005 | 0.002 | -0.009 | 0.006 | -0.023 | 0.033 | 0.031 | 0.029 | 0.052
4 | RBM12 (UniProt Q9NTZ6) | 0.079 | 0.005 | 0.16 | -0.109 | 0.011 | -0.132 | 0.04 | 0.1 | -0.076 | 0.008 | 0.026 | 0.046 | -0.108 | -0.227 | -0.287 | -0.09 | 0.048 | 0.015 | -0.061 | 0.032
5 | SELENOH (UniProt Q8IZQ5) | -0.19 | 0 | -0.014 | -0.022 | -0.101 | -0.12 | -0.008 | -0.051 | -0.018 | 0.036 | 0.042 | 0.21 | -0.02 | 0.011 | 0.076 | 0.012 | -0.039 | 0.036 | -0.01 | -0.009
6 | SEC31A (UniProt O94979) | 0.045 | -0.011 | 0.007 | 0.084 | 0.004 | -0.158 | 0.049 | 0.064 | 0 | 0.034 | 0.011 | 0.019 | -0.11 | -0.042 | -0.134 | 0.054 | -0.031 | -0.057 | -0.065 | 0.079
7 | RHOXF2 (UniProt Q9BQY4) | 0.027 | 0.001 | 0.073 | 0.018 | 0.04 | -0.045 | -0.029 | -0.092 | 0.008 | 0.009 | -0.05 | -0.215 (active) | 0.009 | -0.007 | 0.053 | -0.058 | 0.008 | -0.035 | 0.048 | 0.06
8 | RBM39 (UniProt Q14498) | -0.043 | -0.114 | 0.033 | -0.01 | -0.012 | -0.052 | 0.081 | 0.036 | -0.02 | -0.032 | 0.046 | 0.082 | -0.027 | -1.03 (active) | -0.1 | 0.055 | -0.041 | -0.012 | -0.03 | -0.043
9 | SLC18B1 (UniProt Q6NT16) | 0.027 | -0.404 (active) | 0.06 | -0.034 | 0.047 | 0.092 | -0.097 | -0.07 | -0.002 | -0.193 | -0.071 | 0 | -0.024 | 0.04 | 0.063 | -0.016 | 0.034 | 0.198 | -0.029 | -0.018
10 | RRAGC (UniProt Q9HB90) | 0.016 | -0.262 | 0.008 | -0.027 | 0.053 | 0 | -0.061 | -0.039 | 0.019 | -0.153 | -0.07 | -0.054 | -0.005 | 0.022 | 0.05 | -0.021 | 0.001 | 0.05 | -0.027 | 0.031
11 | SCPEP1 (UniProt Q9HB40) | -0.03 | -0.254 (active) | -0.041 | -0.028 | 0.083 | 0.127 | -0.03 | 0.032 | -0.032 | -0.163 | -0.499 (active) | -0.013 | 0.028 | -0.006 | -0.007 | -0.004 | 0.023 | 0.034 | 0.026 | 0.04
12 | RHEB (UniProt Q15382) | -0.001 | 0.038 | 0.096 | -0.041 | 0.021 | -0.097 | -0.025 | -0.009 | -0.018 | 0.042 | 0.01 | 0.004 | -0.027 | 0.001 | 0.004 | 0.04 | 0.035 | 0.001 | -0.042 | 0.004
